# Measured values: PubChem BioAssay AID576 (NMMLSC, 2007)
# In all, about 24,000 compounds went through this assay and about 150 (0.62%) were called active. The list comes from a sample in which actives are over-represented; it also holds similar structures and randomly drawn compounds. Unmarked numbers belong to inactive results.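 The calls were made as follows: active = fluorescence ratio above 2.44, which is 1 plus 3 SD of all ratios; inconclusive = signal too bright to measure linearly, ratio around 10 or more; inactive = fluorescence ratio below 2.44.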
# Assay: compound autofluorescence on Jurkat cells, primary screen, artefact control for VLA-4 allosteric ligand project, cell-based, flow cytometry (AID 576);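 also: green fluorescence of cells measured with 488 nm excitation and 530 nm emission; tested at 10 µM compound in the well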
# Conditions: hits give high values, 1 = vehicle-only cell background
row,Compound,fluorescence ratio
1,CCC1=C/C(=C\c2ccc3c(c2)OCO3)C(=O)S1,1.11
2,c1cnn(-c2cc(N3CCOCC3)ncn2)c1,1.1
3,Cc1ccc(C)c(NS(=O)(=O)c2cc(Br)cnc2N)c1,1.02
4,Cn1c(=O)[nH]c(=O)c2c1nc(CN(Cc1ccccc1)Cc1ccccc1)n2CCN1CCOCC1,1.16
5,Cn1c(=O)cc(SCC(=O)N2CCN(C(=O)c3ccco3)CC2)c2ccccc21,1.12
6,O=S1(=O)CCN2C(=N1)SC1=C2CCN(Cc2ccccc2)C1,0.99
7,CCOC(=O)N1CCC(O)(c2cc(C)c(C)cc2C)CC1,0.98
8,Cc1nc(SCC(=O)Nc2cc(C)on2)c2c3c(sc2n1)CCCC3,1.28
9,Cc1ccc(CNC(=O)CN2CCN(Cc3ccc(Cl)cc3)C2=O)cc1,1.03
10,CCOC(=O)c1sc(=S)n2c1[nH]c(=O)c1ccc(C(=O)OC)cc12,1.2
11,CCCCc1nc2c(=O)[nH]c3ccccc3c2o1,1.21
12,CCc1c(C)c2c(C)[nH]nc2oc1=O,1.2
13,COc1cccc(Nc2nnc(SCC(=O)N3CC(C)OC(C)C3)s2)c1 (centres undefined),1.02
14,Cc1cc(NC(=O)c2cc(-c3cccs3)on2)nn1Cc1ccc(Cl)cc1,1.05
15,Cc1ccc(-c2cc(C(F)(F)F)n3nc(C(=O)N4CCCC4)cc3n2)cc1,1.02
16,O=C(O)CC(c1ccccc1)n1cnnn1 (centres undefined),0.92
17,COCCNC(=O)c1snc2ccc(Cl)cc12,1
18,CCOc1nc(OCC)nc(-n2cc(-c3ccccc3)nn2)n1,1.08
19,ON=C1/C(=N\O)CC2(C/C1=N/O)OCCO2,1.11
20,Cc1ccc2cccc(O)c2[n+]1[O-],1.03
21,C=CCOC(=O)C1=C(C)OC(N)=C(C#N)C1c1ccc(F)cc1 (centres undefined),1.25
22,CC(C)C[C@H](NC(=O)[C@@H]1O[C@H]1C(=O)O)C(=O)NCCCCN=C(N)N,0.97
23,Cc1ccc(NC(=O)CCNS(=O)(=O)c2ccc3c(c2)oc(=O)n3C)cc1C,1.08
24,O=c1c2ccccc2[nH]c(=S)n1CCN1CCC(=C(c2ccc(F)cc2)c2ccc(F)cc2)CC1,1.02
25,COc1ccccc1N1CCN(Cc2nnnn2CCc2ccccc2)CC1,0.99

row,Compound,fluorescence ratio
1,Cc1nc2c(-c3ccc(F)cc3)c(C)nn2c(C)c1CCC(=O)N1CCN(c2ccccn2)CC1,1.23
2,CCC(=O)N1c2ccc(S(=O)(=O)CCC(=O)N3CCN(c4ccccc4)CC3)cc2CC1C (centres undefined),1.09
3,Cc1nc2sc(C(c3ccco3)N3CCC4(CC3)OCCO4)c(O)n2n1 (centres undefined),1.05
4,CSc1ccc(S(=O)(=O)Nc2cccc(F)c2)cc1,0.98
5,CCOC(=O)C1CCN(C(=O)Cc2c(C(=O)O)[nH]c3ccccc23)CC1,1.09
6,O=C1OC(NC(=O)c2ccccc2)C(N2CCOCC2)=C1Cl (centres undefined),1.07
7,O=C(CN1CCN(c2ccc(F)cc2)CC1)Nc1cccc(C(F)(F)F)c1,0.96
8,CC1CSc2nnc(CCc3ccccc3)n21 (centres undefined),1
9,N#Cc1ccc(COC(=O)Cn2nnc(-c3ccccc3)n2)cc1,1.04
10,CCOC(=O)N1CCN(C(=O)c2cn(C)c3ccc(S(=O)(=O)N4CCCC4)cc3c2=O)CC1,1.07
11,O=C(NCc1ccco1)c1cccn2c(=O)c3cc(Br)ccc3nc12,1
12,O=C(c1cnn2ccccc12)N1CCc2ccccc21,0.92
13,Cc1ccc(NC(=O)NCC(c2cccnc2)N2CCOCC2)cc1 (centres undefined),0.96
14,CCn1c(SCC(=O)Nc2ccccc2F)nc2c(c1=O)SC(C)C2 (centres undefined),0.98
15,COc1ccc(C2/C(=C(/O)c3ccccc3)C(=O)C(=O)N2c2ncccn2)cc1OC (centres undefined),0.98
16,CC(C)NC(=O)CCCn1c(=S)[nH]c2cc3c(cc2c1=O)OCO3,1.14
17,CC(=O)c1c(C)[nH]c(C(=O)NCCCN2CCCC2)c1C,0.97
18,Cc1cc(NS(=O)(=O)c2ccccc2)no1,0.95
19,Cc1occc1C(=O)Nc1nnc(C2CCCCC2)s1,0.94
20,CCN(CC)CCNC(=O)C1c2ccccc2C(=O)N(C)C1c1cn(C)c2ccccc12 (centres undefined),1.11
21,CC(=O)N1C(=O)C2(Nc3ccccc3N2)c2ccccc21,1.04
22,CC(=O)Nc1nonc1-c1nc2ccccc2n1Cc1ccccn1,1.24
23,O=C(Cn1cc2c(n1)CCCCC2)NCCN1CCOCC1,0.97
24,Cc1c(C(=O)N2CC(C)OC(C)C2)sc2nc(-c3ccccc3)cn12 (centres undefined),1.33
